# D1 allo mod – allosteric modulators of human D1 dopamine receptor; hit rate 5.9% among 58,000; HEK293 D1, CRE-luciferase, dopamine EC30 potentiation; actives deviate in either direction; B-score at 10 µM; AID 641; P21728;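 active means luminescence count or its row- and column-corrected plate score outside the 99.7% band of the plate's sample wells, on either side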
# Target sequence (P21728 whole entry, looked up): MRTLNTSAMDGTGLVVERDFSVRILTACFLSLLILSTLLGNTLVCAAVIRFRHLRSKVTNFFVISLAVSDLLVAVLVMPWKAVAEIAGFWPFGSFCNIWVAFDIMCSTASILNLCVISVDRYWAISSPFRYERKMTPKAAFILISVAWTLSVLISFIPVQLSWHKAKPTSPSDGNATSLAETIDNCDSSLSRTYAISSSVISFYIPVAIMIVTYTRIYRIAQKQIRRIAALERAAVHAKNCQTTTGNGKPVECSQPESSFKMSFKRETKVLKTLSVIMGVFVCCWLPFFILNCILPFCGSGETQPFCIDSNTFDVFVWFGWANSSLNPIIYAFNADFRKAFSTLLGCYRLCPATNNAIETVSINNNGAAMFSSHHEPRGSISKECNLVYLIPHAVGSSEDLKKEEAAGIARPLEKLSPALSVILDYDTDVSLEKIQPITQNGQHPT
# ROCK2 inh – blocks human Rho kinase 2 activity | O75116 | purified ROCK2, Kinase-Glo ATP depletion luminescence | inhibition, % at 6 µM | hit rate 0.35% among 60,000 | AID 604;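 active means inhibition above the screen-wide mean inhibition plus 3 SD, cut at about 18% in these data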;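 further: plate controls were DMSO wells for no effect and Y-27632 control wells after no-enzyme background subtraction for full effect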
# hDAT+cocaine – human DAT dopamine uptake with cocaine, either direction. LLC-PK1 hDAT cells, [14C]-dopamine uptake with cocaine IC80; actives deviate in either direction. B-score at 10 µM. hit rate 1.3% among 110,000. AID 449768;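 active means Z score or B-score, a plate-position-corrected score, falls beyond the plate's 99.7% confidence bounds, in either direction; inactive means both scores lie inside the 99.7% bounds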;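 further: scored against the spread of the other compound wells on the same plate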
# JNK3 blocker – blocks human JNK3 kinase activity; purified JNK3 kinase activity, HTS; inhibition, % at 8 µM; hit rate 0.61% among 60,000; AID 746; in the data active means inhibition above about 17%;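 further: 0% = DMSO and 100% = reference inhibitor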
# PKA kinase inh – PKA (human) kinase inhibition. P17612. PKA Kemptide phosphorylation, Kinase-Glo ATP luminescence. inhibition, % at 6 µM. hit rate 0.1% among 65,000. AID 524;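 active means inhibition above the screen-wide mean inhibition plus 3 SD, cut at about 21% in these data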
# D1 mod confirm – D1 receptor (human) allosteric modulation, confirmed | luminescence at 10 µM | shares compounds with D1 allo mod | hit rate 88% among 2,200 | AID 642 | HEK293 D1 CRE-luciferase, dopamine EC30 potentiation; hits give high values;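 active means luminescence in either of two replicates above the same-plate mean plus 3 SD of the low-dose dopamine control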
# D1 no dopamine – secondary test of D1 modulators: activity without dopamine; shares compounds with D1 allo mod; hit rate 0.8% among 1,900; HEK293 D1 CRE-luciferase, luminescence, no dopamine; hits give high values; AID 646; luminescence at 10 µM; in the data active means luminescence above about 3900
# Isoprot counter – isoproterenol response counter-screen activity for D1 modulators; shares compounds with D1 allo mod; hit rate 63% among 2,200; HEK293 D1 CRE-luciferase, isoproterenol EC30 counter-screen; calls only at 10 µM; AID 647;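 active means luminescence in either replicate above plate mean of wells with a partly effective reference agonist dose plus 3 SD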;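 further: isoproterenol raises cAMP through native beta-adrenoceptor Gs so signal bypasses D1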
# Starred values were filed as active, the others as inactive; i = inactive; nt = not tested or not shown; + = active, no number. This is one part of a sample in which hits are shown more often than they occur.
SMILES,D1 allo mod,ROCK2 inh,hDAT+cocaine,JNK3 blocker,PKA kinase inh,D1 mod confirm,D1 no dopamine,Isoprot counter
COc1ccc(OC)c(C2C3CN(C(C)C)CC=C3C(C#N)=C(N)C2(C#N)C#N)c1 (configuration not stated),-1.4,1,-1.5,6,3,nt,nt,nt
Cc1cccc(N2C(=O)c3cccc4c(N(C)CCO)ccc(c34)C2=O)c1,nt,4,0.048,-1,7,nt,nt,nt
O=S(=O)(NCCOCC(F)(F)F)c1ccc2oc3ccccc3c2c1,-0.84,2,-1,-2,2,nt,nt,nt
CCCCn1c(CCn2nc(C)c(Br)c2C)n[nH]c1=S,nt,nt,-0.15,nt,nt,nt,nt,nt
COc1ccc(OC)c(-n2c(SCC(C)=O)nnc2-c2cccc(S(=O)(=O)N(C)C)c2)c1,3.8*,0,0.26,-5,1,6400,1712,i
CCc1cccc(NC(=O)CCSCCC(=O)Nc2cccc(CC)c2)c1,nt,nt,0.42,nt,nt,nt,nt,nt
O=C(Nc1ccccn1)c1cc2ccccc2o1,nt,nt,-1.2,nt,nt,nt,nt,nt
COc1ccc(NC(=O)CCn2cccc2)cc1,-0.38,0,0.0053,4,3,nt,nt,nt
Brc1ccc(-c2nnc3n2-c2ccccc2CC3)cc1,3.9*,5,0.58,-1,8,13056*,1744,+
CCn1c(=O)c2c(nc3n2CCS3)n(C)c1=O,nt,nt,0.53,nt,nt,nt,nt,nt
Cn1c(=O)c2cc(S(=O)(=O)NCCC(=O)NCC3CCCO3)ccc2n(C)c1=O (configuration not stated),-0.063,8,-0.059,5,6,nt,nt,nt
N#Cc1cc2c(nc1SCC(=O)N1CCCCC1)CCCC2,0.95,-1,0.14,-3,-4,nt,nt,nt
CC(C)C(=O)Nc1cccc(-c2nc3ccccc3o2)c1,-0.63,5,0.065,-6,5,nt,nt,nt
CC1(C)Cc2ccccc2/C(=C/C(=O)N2CCCCCC2)N1,nt,nt,0.72,nt,nt,nt,nt,nt
CCOc1cc(S(=O)(=O)N(CC)CC)ccc1Br,12*,3,-0.36,3,1,11820*,1708,+
N#Cc1nc(-c2ccccc2F)oc1NCc1cccc2c1OCO2,21*,-3,-0.3,-5,-1,21008*,1688,+
CCOC(=O)C1=C(C)Nc2nc(SC)nn2C1c1ccc(C(=O)OC)cc1 (configuration not stated),4*,7,-0.0079,1,6,8432*,1672,i
NC(Cc1c[nH]c2ccccc12)C(=O)Nc1ccccc1 (configuration not stated),nt,nt,1.5,nt,nt,nt,nt,nt
O=C(CN1CCN(c2ccccn2)CC1)Nc1ccc(Cl)c(C(F)(F)F)c1,5.5*,2,0.069,7,5,7388,1768,i
CCCCn1c(=O)[nH]c(=O)c2c1nc(COC(=O)c1c(C)noc1C)n2CCC,6.2*,-1,1.4,5,-4,14616*,1628,+
O=S(=O)(NCCc1csc(-c2cccnc2)n1)c1ccc(Cl)s1,-1.7,2,0.52,0,-6,nt,nt,nt
Cc1ccc(CSc2nc3ccncc3n2CC(=O)Nc2cc(C)cc(C)c2)cc1,nt,nt,0.0058,nt,nt,nt,nt,nt
CCCCc1cc2c(c(NC(=O)CC)n1)c(=O)oc1ccccc12,6.6*,2,-0.18,3,6,23508*,1676,+
COc1ccccc1NC(=O)CC1Nc2ccccc2NC1=O (configuration not stated),3.7*,-2,0.18,-7,0,6444*,1504,i
C=CCc1c(C)nc(SC)nc1Nc1ccc(C(C)=O)cc1,4.1*,1,1.3,6,-4,10112*,1672,+
SMILES,D1 allo mod,ROCK2 inh,hDAT+cocaine,JNK3 blocker,PKA kinase inh,D1 mod confirm,D1 no dopamine,Isoprot counter
COc1ccc(C(=O)CSc2nc3nc(C)cc(C)n3n2)cc1OC,11*,0,1.2,-7,-4,20980*,1924,+
Cc1ccc(S(=O)(=O)Nc2cccc3ncccc23)s1,nt,-1,0.0042,3,-1,nt,nt,nt
COc1ccc(NC(=O)C2CC(c3cc(OC)c(OC)c(OC)c3)=NO2)cc1OC (configuration not stated),1.5,0,1.5,3,2,nt,nt,nt
O=C(CCC(=O)Nc1nnc(C2CCCCC2)s1)NCc1cccs1,3.8*,2,-0.78,3,7,5740,1656,i
Cc1ccc(-n2ncc(C#N)c2/N=C/N2CCOCC2)cc1,14*,6,0.84,-1,7,14372*,1604,+
CCNc1nc(NC(C)C)nc(Oc2ccc(/C=N/O)cc2)n1,nt,nt,1.3,nt,nt,nt,nt,nt
COc1ccc(N(CC(=O)NCc2cccs2)S(=O)(=O)c2cccnc2)cc1,0.65,1,-1.3,-2,4,nt,nt,nt
Cc1ccnn2c(-c3ccccc3)c3c(=O)n(C)c(=O)n(C)c3c12,9.1*,2,-0.35,2,1,12160*,1656,+
COC(=O)CNC(=O)C(C)NC(=O)CNC(=O)OCc1ccccc1 (configuration not stated),nt,nt,-0.25,nt,nt,nt,nt,nt
CCCCCn1c(SCCc2ccccc2)nc2c1c(=O)[nH]c(=O)n2C,5.5*,-10,0.14,3,-14,12580*,1568,+
CCN1C(=O)c2c(C)nc3ccccc3c2C1=O,16*,1,0.12,-1,-2,15840*,1572,+
O=c1c2ccccc2nc2n1CC/C2=C\c1ccccc1[N+](=O)[O-],nt,nt,-0.0042,nt,nt,nt,nt,nt
COc1ccc2nc3ccccc3nc2c1,nt,nt,0.27,nt,nt,nt,nt,nt
COc1ccc(S(=O)(=O)N2CCC(C(=O)N3CCc4ccccc4C3)CC2)cc1Cl,nt,nt,1.5,nt,nt,nt,nt,nt
COC(=O)c1ccccc1NC(=O)C1CCCC1,6.6*,4,0.039,-5,2,9916*,1688,+
COc1ccc(S(=O)(=O)N2CCOCC2)cc1C(C)C,1.1,2,-0.18,-3,0,nt,nt,nt
COc1ccc2c(Cl)c(C(N)=O)sc2c1,7.3*,50*,-0.62,18*,29*,15304*,1792,+
CCCCN(C)C(=O)c1cn(CC)c2ccc(S(=O)(=O)N(C)C)cc2c1=O,3*,2,-0.48,4,0,5816,1512,i
CCOC(=O)c1ccccc1Nc1cc(C)nc2nc(C)nn12,1.8*,6,0.22,6,10,10192*,1536,+
CCOC(=O)C1=C(N)n2c(s/c(=C\c3cccs3)c2=O)=C(C(=O)OCC)C1c1cccs1 (configuration not stated),4.6*,7,-0.31,0,4,10396*,1664,+
Cc1ccc(N(C(=O)Cn2nnc3ccccc32)C(C(=O)NCc2ccco2)c2ccc(C)o2)cc1 (configuration not stated),0.73,-2,-0.2,-11,1,nt,nt,nt
